# Screen size: about 410,000 compounds; about 490 (0.12%) were called active. About 1% were inconclusive and are not listed. The entries come from a sample that favours actives as a whole. Where a call stands in place of a potency, no number is given. Values without a mark were called inactive. Calls follow the shape of the dose curve; as a rule, active = well fitted inhibition curve with a large enough effect; inconclusive = small, poorly fitted or top-dose-only effect; inactive = flat fitted curve, though single readings scatter.
# Target: pyruvate kinase (Trypanosoma brucei) (UniProt Q57TT1)
# Assay: qHTS of Trypanosoma Brucei Inhibitors
# Settings: TbPYK enzyme, Kinase-Glo Plus ATP luminescence, 45 min; series mostly up to 76.8 µM
# Source text: Members of the Trypanosomatidae family of parasitic protozoans cause a spectrum of diseases throughout the tropical and subtropical world. Sleeping sickness, caused by two subspecies of Trypanosoma brucei, is endemic to areas of sub-Saharan Africa, while Chagas' disease, a manifestation of Trypanosoma cruzi infection, is prevalent throughout Central and South America. In addition, many species of Leishmania are responsible for a range of cutaneous and visceral diseases, causing ulcers, destructive lesions and kalaazar, a lethal infection of the viscera. These diseases cause severe public health and economic burdens on populations that are often already caught in a tragic cycle of poverty, poor nutrition and disease. Collectively, parasites of the trypanosomatid family infect 30 million people worldwide (~500 million live in endemic areas), and account for ~130K deaths annually. Existing treatments have developed little in the past 50 years, and suffer from toxicity, poor efficacy and resistance; the goal of this project is to develop lead drugs that will be suitable for entry into pre-clinical trials.
# Glycolysis in axenically cultured T. cruzi, representing the intracellular pathogenic stage, is also essential for these parasites. {Engel, 1987} This project aims to discover and optimize selective inhibitors of the glycolytic enzyme pyruvate kinase (PYK) from Trypanosoma brucei, the parasite that causes sleeping sickness. […] Trypanosomatid PYKs show significant differences from their human counterparts including only 47-50% sequence identity and different allosteric and activation properties.{Callens, 1992} To this end, a qHTS was done against the MLSMR to discover inhibitors.
# NIH Molecular Libraries Probe Production Network [MLPCN]
# NIH Chemical Genomics Center [NCGC]
# PI Name: Malcolm Walkinshaw, University of Edinburgh
# 2 uL of TbPYK/substrate buffer (columns 1-3, 5-48) are dispensed into Greiner white solid bottom 1536-well assay plates; column 4 receives only TEA buffer as 0x TbPYK controls. Compounds are then transferred via Kalypsys pin tool equipped with 1536-pin array (10 nL slotted pins, V&P Scientific, San Diego, CA). Following addition of compound, 2 uL of ADP (130 uM final concentration, all columns) is added to initiate the reaction. The plates are then incubated at room temperature for 45 minutes. Kinase-Glo Plus reagent is added (3 uL) and plates incubated for 10 minutes, before being transferred to a ViewLux high-throughput CCD imager (PerkinElmer) wherein single end-point measurements of luminescence are acquired using a clear filter. All reagents are diluted in an assay buffer consisting of 50 mM TEA (pH 7.2), 100 mM KCl, 10 mM MgCl2, 0.05% BSA and 0.01% Tween-20.
# All screening operations will be performed on a fully integrated robotic system (Kalypsys, San Diego, CA) containing one RX-130 and two RX-90 anthropomorphic robotic arms (Staeubli, Duncan, SC). Library plates will be screened starting from the lowest and proceeding to the highest concentration. Vehicle-only plates, with DMSO being pin-transferred to columns 5-48, will be inserted uniformly at the beginning and the end of each library in order to monitor and record any shifts in the background, which can be affected by reagent dispensers or loss in enzyme activity over time. Screening data will be corrected, normalized, and concentration-effect relationships will be derived by using publicly-available curve fitting algorithms developed in-house (http://ncgc.nih.gov/pub/openhts).
# Potency is read from the fitted curve at half-maximal effect.
SMILES,Potency,"activity, negative = inhibition"
COc1cc(OC)c(-n2cc(-c3ccc(Cl)cc3)[nH]c2=O)cc1Cl,inactive,
C=CCn1c(C)cc(C2=NNC(=NCC)SC2)c1C,17.8 µM (active),
c1ccc(Cc2c(-c3ccco3)nc3c4ccccc4ccn23)cc1,inactive,
CN1CCC2(CC1)CCN(S(=O)(=O)c1ccccc1)CC2,inactive,
CC(C)CC1C(=O)N2CCCC2C2(O)OC(NC(=O)C3CC4c5cccc6[nH]cc(c56)CC4N(C)C3)(C(C)C)C(=O)N12 (stereo not drawn),inactive,
NCCCCC(N)C(=O)O (stereo not drawn),inactive,
CC[C@]1(C)CC(=O)NC1=O,inactive,
CCOc1ccc(NS(=O)(=O)c2ccc(N)cc2)nn1,inactive,
CCCC[C@H]1C(=O)N(c2ccccc2)N(c2ccc(O)cc2)C1=O,inactive,
CCCN(CC)[C@@H](CC)C(=O)Nc1c(C)cccc1C,inactive,
CC(=O)OC[C@H]1O[C@@H](O[C@H]2[C@H](O)[C@@H](OC(=O)c3ccccc3C(=O)O)[C@H](O)O[C@@H]2COC(C)=O)[C@H](O)[C@@H](OC(=O)c2ccccc2C(=O)O)[C@@H]1O,inactive,
CO[C@]12CC[C@@]3(C[C@@H]1[C@](C)(O)C(C)(C)C)[C@@H]1Cc4ccc(O)c5c4[C@@]3(CCN1CC1CC1)[C@H]2O5,inactive,
Cn1cccc1C(=O)N1CCC[C@@]2(CCN(Cc3nccs3)C2)C1,inactive,
O=C(N/N=C/c1ccc([N+](=O)[O-])o1)c1cc([N+](=O)[O-])cc([N+](=O)[O-])c1O,inactive,
NNc1nnc(Cc2ccncc2)c2ccccc12,inactive,
O=c1c(-c2ccc(F)c(F)c2)nc2cncnc2n1-c1ccccc1,inactive,
CC(O)COc1ccccc1 (stereo not drawn),inactive,
O=C(c1cccc(F)c1)N1CCC2(CCCN(Cc3ccncc3)C2)CC1,inactive,
Cc1nnc(SCC(=O)NNC(=O)c2ccc(Cl)cc2)n1CC1CCCO1 (stereo not drawn),inactive,
Clc1ccc(-c2nc3sccn3c2C=NOCc2ccc(Cl)c(Cl)c2)cc1,inactive,
CN1C(=O)C[C@H](c2ccccc2)C1=O,inactive,
CN1CC(O)c2cc(N=NC(N)=O)c(O)cc21 (stereo not drawn),inactive,
Cc1cccc(C)c1NC(=O)NC1=CCCN1C,inactive,
COc1ccc(C(=O)N2CCC[C@@]3(CCN(C(=O)NC(C)C)C3)C2)cc1,inactive,
COc1cccc(Cn2c(=O)c(C)nc3cnc(Oc4ccccc4)nc32)c1,inactive,
C[C@@H]1C[C@H]2[C@@H]3C[C@H](F)C4=CC(=O)C=C[C@@]4(C)[C@]3(F)[C@H](O)C[C@]2(C)[C@@]1(O)C(=O)CO,inactive,

SMILES,Potency,"activity, negative = inhibition"
C=C1C(=CC=C2CCC[C@]3(C)[C@@H]([C@H](C)C=C[C@H](C)C(C)C)CC[C@@H]23)C[C@@H](O)C[C@@H]1O,inactive,
CCC1(c2ccccc2)C(=O)NC(=O)N(C)C1=O (stereo not drawn),inactive,
Cc1ccc(S(=O)(=O)NC(=O)NN2C[C@H]3CCC[C@@H]3C2)cc1,inactive,
CCn1c(C(C)C)n[nH]c1=S,inactive,
C/C=C/C=N/NC(=O)c1ccncc1,inactive,
COc1ccc(-n2c(-c3ccc(Cl)cc3)n[nH]c2=S)c(OC)c1,5.62 µM (active),
O=C1NC(=O)N(c2ccccc2)C(=O)/C1=C/c1ccc([N+](=O)[O-])s1,17.8 µM (active),
COc1ccc(-c2nc3cnc(Oc4ccccc4)nc3n(Cc3cccs3)c2=O)cc1,inactive,
OCC(CO)NC1C[C@](O)(CO)[C@@H](O)[C@H](O)[C@H]1O (stereo partly drawn),inactive,
CCOC(=O)c1ccc(NC2=CC(c3ccc(OCC)cc3)N(c3ccc(C(=O)OCC)cc3)C2=O)cc1 (stereo not drawn),inactive,
C[N+](C)(CCOc1ccccc1)Cc1cccs1 (tested in a mixture with another compound),inactive,
O=C(c1cccc(F)c1)N1CCC2(CC1)CCN(c1ccccc1)CC2,inactive,
O=c1c(-c2ccc(F)cc2)nc2cnc(N3CCOCC3)nc2n1-c1ccccc1,inactive,
CC(=O)N1CCC2(CCCN(c3ncccn3)C2)CC1,inactive,
O=C(c1ccco1)N1CCC2(CC1)CCN(c1ncccn1)CC2,inactive,
COc1ccc(CNc2nc(-c3ccc(Cl)cc3)cc(C(F)(F)F)n2)cc1,inactive,
CCOc1ccc(N2C(=O)/C(=C/c3ccc(C)o3)N(C)C2=S)cc1,28.2 µM (active),
O=C(c1csnn1)N1CCC2(CC1)CN(c1ncccn1)C2,inactive,
C=C1C(=CC=C2CCC[C@@]3(C)[C@@H]2CC[C@H]3[C@H](C)CCCC(C)C)C[C@@H](O)C[C@@H]1O,inactive,
O=C(c1ccncc1)N1CCC2(CCCN(C(c3ccccc3)c3ccccc3)C2)CC1,inactive,
CC(C)=CCN1CC[C@@]2(C)c3cc(O)ccc3C[C@H]1[C@@H]2C,inactive,
COc1ccc(-n2c(C)csc2=S)cc1,inactive,
O=C(c1cnccn1)N1CCC[C@@]2(CCN(Cc3ccncc3)C2)C1,inactive,
Cc1nnc(C(=O)NC(C)(C)c2nc(C(=O)NCc3ccc(F)cc3)c(O)c(=O)n2C)o1,inactive,
O=P(O)(O)OC[C@H](O)CO,inactive,
c1csc(CN2CCCC3(CCNCC3)C2)n1,inactive,

SMILES,Potency,"activity, negative = inhibition"
CCCCCCCCCCCCCCCCO,inactive,
O=c1c(-c2cccs2)nc2cnc(Oc3ccccc3)nc2n1-c1ccccc1,inactive,
CC(=O)OC1C([N+]2(C)CCCCC2)C[C@H]2C3CC[C@H]4C[C@H](OC(C)=O)C([N+]5(C)CCCCC5)CC4(C)C3CCC12C (stereo partly drawn),inactive,
CCC[C@H]1C(=O)N2C(N(C)C)=Nc3ccc(C)cc3N2C1=O,inactive,
O=C(c1ccco1)N1CCC[C@@]2(CCN(c3ccccc3)C2)C1,inactive,
CS(=O)(=O)N1CCC2(CC1)CN(c1ccncc1)C2,inactive,
O=P1(N(CCCl)CCCl)NC(OO)CCO1 (stereo not drawn),inactive,
Cc1ccc(Cc2c(-c3ccco3)nc3ccc(Cl)cn23)cc1,22.4 µM (active),
CCOc1cc(C)ccc1OCc1nnc(SCC(=O)Nc2cccc(C(=O)O)c2)n1-c1ccccc1,inactive,
O=C(c1cc(C(F)(F)F)cc(C(F)(F)F)c1)N1CCC2(CC1)CN(c1ccncc1)C2,inactive,
COC(=O)[C@@H]1CC2=CC(=O)CC[C@]2(C)[C@@]23O[C@@H]2C[C@@]2(C)[C@@H](CC[C@@]24CCC(=O)O4)[C@H]13,inactive,
FC(F)(F)C1CCCN(c2nsc3ccccc23)C1 (stereo not drawn),6.31 µM (active),
CN1CCCC(=C(c2cccs2)c2cccs2)C1,inactive,
COC(=O)N1CCC2(CCCN(c3ccncc3)C2)CC1,inactive,
COc1ccc(-n2c(=O)c(-c3cn(C)c4ccccc34)nc3cnc(OC)nc32)cc1,inactive,
CC[N+]1(CCOC(=O)C(O)(c2ccccc2)c2ccccc2)CCCCC1,inactive,
O=S(=O)(O)C(F)(F)C(F)(F)C(F)(F)C(F)(F)F,inactive,
O=C(c1csnn1)N1CCC[C@@]2(CCN(Cc3nccs3)C2)C1,inactive,
CCNC[C@H](O)c1cccc(O)c1,,-5.16% [at 33.2 µM]
Nc1ccccc1SC(C[N+](=O)[O-])c1ccccc1 (stereo not drawn),12.6 µM (active),
O=C(O)[C@@H](S)[C@H](S)C(=O)O,inactive,
FCOC(C(F)(F)F)C(F)(F)F,inactive,
CCCCCCCCCc1ccc(OCCOCCOCCOCCOCCOCCOCCOCCOCCO)cc1,inactive,
CCNc1ncc2ncc(=O)n(CCc3ccccc3)c2n1,inactive,
Cn1c(=O)c(-c2ccccc2)nc2cnc(N3CCNCC3)nc21,inactive,
COc1ccc(OC)c([C@H](O)CNC(=O)CN)c1,inactive,

SMILES,Potency,"activity, negative = inhibition"
CCOc1ccc(N2C(=O)Nc3ccccc3C2(O)C(=O)NCc2ccco2)cc1 (stereo not drawn),inactive,
CCC(C)[C@@H](N)C(=O)O (stereo partly drawn),inactive,
O=c1c2ccccc2nc(-c2ccccc2)n1-c1ccccn1,inactive,
CCOc1ccc(N(Cc2ccccc2)C(=O)c2nc(S(C)(=O)=O)ncc2Cl)cc1,inactive,
COc1ccc(NC(=O)N2CC3(CCN(C(C)=O)CC3)C2)cc1,inactive,
Cc1ccc(NC(=O)Cn2sc3ccccc3c2=O)cc1,7.94 µM (active),
O=C(Nc1cccc(F)c1)N1CC2(CCN(C(=O)c3cnccn3)CC2)C1,inactive,
Cc1ccc(C(=O)NCCc2nnc(SCC(=O)Nc3cccc(C(=O)O)c3)n2C)cc1,inactive,
Cc1cccc([C@H](C)c2cnc[nH]2)c1C,inactive,
NNc1nnc(NN)c2ccccc12,inactive,
O=c1c(CCc2ccccc2)nc2cncnc2n1C1CC1,inactive,
Cc1cn([C@H]2CC(F)[C@@H](CO)O2)c(=O)[nH]c1=O (stereo partly drawn),inactive,
COc1ccc(-c2cn(-c3ccc(C)cc3)c(=O)n2CC(=O)Nc2ccc(OC)c(OC)c2)cc1,inactive,
CC(=O)NC(=O)c1ccccc1O,inactive,
COC(=O)N1CCC[C@@]2(CCN(C(=O)NC(C)C)C2)C1,inactive,
c1ccc(N2CC[C@@]3(CCCNC3)C2)nc1,inactive,
Cc1cc2nc(-c3ccco3)c(Cc3cccc(F)c3)n2c(C)c1Br,inactive,
O=C(O)CCCCC(=O)O,inactive,
CCc1cc(-c2nnc(SCC(=O)NC3CC3)n2C)cs1,inactive,
CO[C@H]1C[C@@H](O[C@@H]2[C@@H](C)O[C@@H](O[C@@H]3/C(C)=C/CC4C[C@@H](C[C@]5(C=C[C@@H](C)[C@H](C6CCCCC6)O5)O4)OC(=O)[C@@H]4C=C(C)[C@@H](O)[C@H]5OC/C(=C\C=C\[C@@H]3C)[C@]54O)C[C@H]2OC)O[C@@H](C)[C@@H]1O,inactive,
O=C(c1cc(C(F)(F)F)cc(C(F)(F)F)c1)N1CCC2(CCCN(Cc3ccncc3)C2)CC1,inactive,
O=S(=O)(c1ccccc1)N1CCC2(CC1)CN(Cc1nccs1)C2,inactive,
CC1(C)OC[C@@H](COC(=O)CCc2ccc(OC[C@@H](O)CNCCNC(=O)N3CCOCC3)cc2)O1,inactive,
O=C1C=CC(=O)N1c1ccc(N2CCCCC2)cc1,10 µM (active),
CCC(C)C1OC2(C=CC1C)CC1CC(C/C=C(/C)C(OC3CC(OC)C(OC4CC(OC)C(NC(C)=O)C(C)O4)C(C)O3)C(C)/C=C\C=C3\COC4C(O)C(C)=CC(C(=O)O1)C34O)O2 (stereo not drawn),inactive,

# — PubChem BioAssay AID624173 (National Center for Advancing Translational Sciences (NCATS), 2012)
